Some test systems named below: SR leukemia; RPMI-8226 leukemia; OVCAR-8 ovarian; OVCAR-5 ovarian; OVCAR-4 ovarian; SK-OV-3 ovarian; IGROV1 ovarian; OVCAR-3 ovarian; NCI/ADR-RES ovarian; T-47D breast; BT-549 breast; MDA-MB-435 melanoma; SW-620 colon; MCF7 breast; HCT-116 colon; HCC-2998 colon; KM12 colon.
Assay in all cases: NCI-60 one-dose screen, 48 h (100 = growth as untreated, 0 = no growth, -100 = all killed)
Details in all cases: 10 µM unless noted

The panel holds about 83,000 compounds, 20% with a hit somewhere; the sample as a whole holds those more often.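 Growth was measured after 48 h exposure to one concentration of compound in 96-well plates. Values under 10 count as active.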 A number with no mark means an inactive call. Active and inactive are the calls of the source.

Turning to `Oc1ccc(Br)cc1/C=N/NC(=S)NC12CC3CC(CC(C3)C1)C2`, the growth is -7.5% (active) in the assay on SR leukemia; -21.3% (active) in the assay on RPMI-8226 leukemia; -31.3% (active) in the assay on OVCAR-8 ovarian; 46.9% in the assay on OVCAR-5 ovarian; 36.9% in the assay with OVCAR-4 ovarian; 39.7% in the assay with SK-OV-3 ovarian. The growth is 5.57% (active) in the assay on IGROV1 ovarian; -26.5% (active) in the assay with OVCAR-3 ovarian; -3.63% (active) in the assay on NCI/ADR-RES ovarian; -4.11% (active) in the assay on T-47D breast; 64.3% with BT-549 breast; 18.6% in the assay with MDA-MB-435 melanoma. For the same molecule, the growth in the assay on SW-620 colon is -24.8% (active); with MCF7 breast, -17.4% (active); with HCT-116 colon, 8.08% (active); in the assay with HCC-2998 colon it was -8.19% (active); with KM12 colon it was -24.6% (active).

As to `CCCCCCCCCCCCCCCCCC1=NCCN1CS(=O)(=O)O`, the growth in the assay on SR leukemia is -3.33% (active); in the assay on RPMI-8226 leukemia it was 65%; in the assay with OVCAR-8 ovarian, 36.1%; in the assay with OVCAR-5 ovarian it was 76.9%; in the assay on OVCAR-4 ovarian it was 82.4%; in the assay with SK-OV-3 ovarian, 70.4%. The growth was -23.8% (active) in the assay with IGROV1 ovarian; 50.9% in the assay with OVCAR-3 ovarian; 59.2% in the assay on NCI/ADR-RES ovarian; 93.5% with BT-549 breast; -19.9% (active) with MDA-MB-435 melanoma; 4.2% (active) in the assay with SW-620 colon. In addition, the growth with MCF7 breast was 30.3%; in the assay with HCT-116 colon it was 44.2%; with HCC-2998 colon, 101%; with KM12 colon it was 16.4%.

For `CC1(C)N=C(N)N=C(N)N1c1cccc(CCCCOc2ccccc2)c1`, the growth was 31.6% in the assay on SR leukemia; 8.3% (active) with RPMI-8226 leukemia; 19.9% with OVCAR-8 ovarian; 29.6% in the assay on OVCAR-5 ovarian; 61% in the assay on OVCAR-4 ovarian; 41.8% in the assay with SK-OV-3 ovarian. Moreover, the growth was 26.6% in the assay with IGROV1 ovarian; 26.5% with OVCAR-3 ovarian; 107% in the assay with NCI/ADR-RES ovarian; 37.7% with T-47D breast; 35.7% in the assay with BT-549 breast; 12.6% with SW-620 colon. The growth in the assay with MCF7 breast is 1.62% (active); in the assay on HCT-116 colon, 11.3%; in the assay on HCC-2998 colon, 27.1%; in the assay on KM12 colon, 15.9%.

As for `c1ccc2[nH]c(-c3ccc(OCCCCCOc4ccc(-c5nc6ccccc6[nH]5)cc4)cc3)nc2c1`, the growth in the assay with SR leukemia was -22.3% (active); in the assay with RPMI-8226 leukemia, -79.4% (active); in the assay on OVCAR-8 ovarian it was -45.6% (active); in the assay on OVCAR-5 ovarian, 16.1%; with OVCAR-4 ovarian it was -60.5% (active); in the assay on SK-OV-3 ovarian, 207%. The growth in the assay with IGROV1 ovarian is 38.3%; with OVCAR-3 ovarian, 20.4%; in the assay with NCI/ADR-RES ovarian, -0.189% (active); in the assay on T-47D breast, -60.3% (active); in the assay on BT-549 breast, -13.5% (active); in the assay on MDA-MB-435 melanoma, 8.59% (active). Also, the growth is -3.03% (active) in the assay with SW-620 colon, -21.8% (active) in the assay with HCT-116 colon, 14.8% in the assay with HCC-2998 colon and 23.5% with KM12 colon.

Turning to `COc1ccc2sc(-n3nc4nc5n(c(=O)c4c3N)-c3ccccc3Sc3ccccc3-5)nc2c1`, the growth was 65.2% in the assay with SR leukemia; 45.5% in the assay with RPMI-8226 leukemia; 81.7% with OVCAR-8 ovarian; 126% with OVCAR-5 ovarian; 66.4% with OVCAR-4 ovarian; 91.8% in the assay with SK-OV-3 ovarian. Moreover, the growth is 67.9% in the assay on IGROV1 ovarian; 76.6% with OVCAR-3 ovarian; 74% in the assay on NCI/ADR-RES ovarian; 73.2% in the assay with BT-549 breast; 79.5% in the assay with MDA-MB-435 melanoma; 95.6% with SW-620 colon. Moreover, the growth with MCF7 breast is 54.2%; with HCT-116 colon, 65.7%; in the assay on HCC-2998 colon, 93.6%; in the assay on KM12 colon, 81.4%.

`NC(N)=N/N=C/c1cccc(Br)c1`: the growth was 104% in the assay on SR leukemia; 95.3% with RPMI-8226 leukemia; 110% with OVCAR-8 ovarian; 104% in the assay on OVCAR-5 ovarian; 91.6% in the assay on OVCAR-4 ovarian; 91.4% in the assay with SK-OV-3 ovarian. In addition, the growth was 86.4% in the assay on IGROV1 ovarian; 99.8% in the assay on OVCAR-3 ovarian; 103% in the assay with NCI/ADR-RES ovarian; 86.8% in the assay with T-47D breast; 87% in the assay with BT-549 breast; 105% in the assay on MDA-MB-435 melanoma. Moreover, the growth with SW-620 colon is 102%; in the assay with MCF7 breast, 90.5%; in the assay on HCT-116 colon it was 92.5%; in the assay with HCC-2998 colon it was 101%; with KM12 colon it was 107%.

For `CCCCCCNc1nc(N2CCOCC2)c2[nH]c(NCCCCCC)nc2n1`, the growth in the assay with SR leukemia is -29.2% (active); in the assay on RPMI-8226 leukemia, -44.4% (active); in the assay with OVCAR-8 ovarian it was -67.7% (active); in the assay on OVCAR-5 ovarian, -92% (active); with OVCAR-4 ovarian, -88.9% (active); with SK-OV-3 ovarian, -97.1% (active). The growth was -55.4% (active) in the assay with IGROV1 ovarian; -98.1% (active) in the assay on OVCAR-3 ovarian; -98% (active) with NCI/ADR-RES ovarian; -70.4% (active) in the assay with T-47D breast; -81.4% (active) with BT-549 breast; -58.6% (active) in the assay on MDA-MB-435 melanoma. The growth is -88.4% (active) in the assay with MCF7 breast, -100% (active) in the assay with HCT-116 colon, -100% (active) with HCC-2998 colon and -89.9% (active) with KM12 colon.

As for `CCCCN(CCC)CCCCCCCCCCN1CCCc2ccccc21`, the growth with SR leukemia is 10.5%; in the assay on RPMI-8226 leukemia, -2.32% (active); with OVCAR-8 ovarian, 102%; in the assay with OVCAR-5 ovarian, 108%; with OVCAR-4 ovarian, 79.4%; in the assay on SK-OV-3 ovarian, 81.4%. Moreover, the growth in the assay on IGROV1 ovarian was 48.5%; in the assay on OVCAR-3 ovarian it was 53.7%; in the assay on NCI/ADR-RES ovarian, 90.1%; with T-47D breast it was 102%; in the assay with BT-549 breast, 89.6%; in the assay on MDA-MB-435 melanoma, 85.2%. Besides, the growth was 43.9% in the assay on SW-620 colon; 76.2% with MCF7 breast; 58.3% in the assay on HCT-116 colon; 98.3% with HCC-2998 colon; 45.2% in the assay with KM12 colon.

As to `COc1nc(OC)nc(-c2cc(-c3cc(OC)c(OC)c(OC)c3)no2)n1`, the growth was 95.6% in the assay on SR leukemia; 90.4% in the assay with RPMI-8226 leukemia; 98.3% in the assay on OVCAR-8 ovarian; 115% with OVCAR-5 ovarian; 106% in the assay with OVCAR-4 ovarian; 116% in the assay on SK-OV-3 ovarian. Further, the growth in the assay with IGROV1 ovarian was 121%; in the assay with OVCAR-3 ovarian, 116%; in the assay with NCI/ADR-RES ovarian, 98.9%; in the assay with T-47D breast, 103%; with BT-549 breast, 120%; with MDA-MB-435 melanoma, 111%. Further, the growth is 102% with SW-620 colon; 93.7% in the assay with MCF7 breast; 105% in the assay on HCT-116 colon; 112% with HCC-2998 colon; 102% in the assay on KM12 colon.

These data come from PubChem BioAssay (NCI).
